Source: PubChem
In the library only some 9.5% were active in any assay of this set; here they are far more common.
HPGD inh: qHTS Assay for Inhibitors of HPGD (15-Hydroxyprostaglandin Dehydrogenase); 15-hydroxyprostaglandin dehydrogenase [NAD(+)] (Homo sapiens), P15428; purified HPGD, NADH fluorescence kinetic, PGE2 substrate; Potency, µM, inactives show at the top dose activity change, negative = inhibition, hits mostly inhibitors; 150,000 tested, 4.3% active; AID 894, 2007; active = well fitted inhibition curve with a large enough effect, not every such curve was filed as active; inconclusive = small, poorly fitted or top-dose-only effect, or another doubt; inactive = no such curve, though single readings can be large or run the other way
Target sequence (P15428 whole entry, looked up): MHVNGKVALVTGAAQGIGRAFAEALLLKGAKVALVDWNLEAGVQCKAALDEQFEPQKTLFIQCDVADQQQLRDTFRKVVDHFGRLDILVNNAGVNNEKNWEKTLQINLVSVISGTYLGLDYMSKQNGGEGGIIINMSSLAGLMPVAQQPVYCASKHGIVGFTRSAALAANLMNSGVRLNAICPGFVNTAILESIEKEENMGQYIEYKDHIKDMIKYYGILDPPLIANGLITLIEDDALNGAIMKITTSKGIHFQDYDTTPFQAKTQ
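20 nM HPGD preincubated 15 min at room temperature with compound in 50 mM Tris-HCl pH 8, 0.01% Tween 20. Started with 1 mM NAD+ and 30 uM prostaglandin E2; NADH fluorescence (360/450 nm) read 5 times over 30-s intervals, last minus first.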
Tau FP inhib: qHTS for Inhibitors of Tau Fibril Formation, Fluorescence Polarization. K18 P301L tau heparin fibrillization, Alexa594 FP, 6 h. 280,000 tested, 0.39% active. Potency, µM (highest dose often 57.7 µM), for the others: at the top dose activity, negative = inhibition, actives largely listed as inhibitors. AID 1468, 2008. Microtubule-associated protein tau (Homo sapiens), P10636; also: nearly all actives have a fitted effect of over 55% in size
Target sequence (P10636 561-689 P618L limits assumed): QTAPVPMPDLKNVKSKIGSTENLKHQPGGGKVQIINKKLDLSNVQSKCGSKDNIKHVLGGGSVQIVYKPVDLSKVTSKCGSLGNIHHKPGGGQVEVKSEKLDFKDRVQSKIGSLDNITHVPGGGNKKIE
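Human tau K18 […] P301L fragment, 15 uM unlabeled plus 0.24 uM Alexa 594-labeled tau (final), with compound and 20 uM heparin in 100 mM sodium acetate pH 7; 6 hr at 37 C, then Alexa 594 FP read.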
NPSR antag: qHTS Assay for Antagonists of the Neuropeptide S Receptor: cAMP Signal Transduction; Q6W5P4; CHO-NPSR cells, cAMP TR-FRET, antagonist mode; Potency, µM (titrated, usually from 38.3 µM), without a hit: at the highest dose activity change, negative = inhibition, most hits filed as inhibitors; 220,000 tested, 1% active; AID 1461, 2008; also: nearly all actives have a fitted effect of over 50% in size
Tau fluor counter: Counterscreen qHTS for Inhibitors of Tau Fibril Formation, Fluorescence Polarization. tau K18 P301L Alexa594 fluorescence, heparin fibrillization. Potency, µM (top dose mostly 57.7 µM), without a hit: at the top dose activity change, negative = decrease. 280,000 tested, 0.93% active. AID 1463, 2008; also: nearly all actives have a fitted effect of over 55% in size
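Human tau K18 P301L (15 uM unlabeled, 0.24 uM Alexa 594-labeled) in 100 mM sodium acetate pH 7 with 20 uM heparin, 6 hr at 37 C. ThT 30 uM added, 1 hr ambient; Alexa 594 FP and total fluorescence read at 555/632 nm.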
Tau ThT inhib: qHTS for Inhibitors of Tau Fibril Formation, Thioflavin T Binding. recombinant tau K18 P301L (four-repeat tau fragment), heparin-induced fibrillization, ThT fluorescence. Potency, µM (series often up to 57.4 µM), for the others: at the highest dose activity, negative = inhibition, hits mostly inhibitors. 270,000 tested, 2.1% active; also: nearly all actives have a fitted effect of over 55% in size
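Tau K18 P301L fragment (15 uM unlabeled plus 0.24 uM Alexa 594-labeled) in 100 mM sodium acetate pH 7 with compound, fibrillization induced by 20 uM heparin for 6 hr at 37 C. Thioflavin T (30 uM) added, fluorescence read after 1 hr (ex 450, em 510 nm).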
ALDH1A1 block: qHTS Assay for Inhibitors of Aldehyde Dehydrogenase 1 (ALDH1A1); Potency, µM (series often up to 75.3 µM), for the others: at the highest dose activity, negative = inhibition, actives largely listed as inhibitors; Aldehyde dehydrogenase 1A1 (Homo sapiens), P00352; 220,000 tested, 7.3% active; Purified ALDH1A1, NADH fluorescence, propionaldehyde substrate; active = well fitted inhibition curve with a large enough effect, not every such curve was filed as active; inconclusive = small, poorly fitted or top-dose-only effect, or another doubt; inactive = no such curve, though single readings can be large or run the other way;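 also: plate controls were no enzyme wells and a reference inhibitor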
* hit, by the source's call; ? = inconclusive; . = no result shown; [ ] = dose if it differs, or a comment. Unless noted, calls follow the shape of the dose curve; as a rule, active = well fitted curve in the direction sought with a large enough effect; inconclusive = small, poorly fitted or top-dose-only effect, or another doubt; inactive = no such curve, though single readings can be large; an effect the other way counts as inactive or inconclusive. Unless noted, % is scaled to controls: 0 for no effect and ±100 for the full control effect; potency is read from the fitted curve at half-maximal effect.

SMILES | HPGD inh | Tau FP inhib | NPSR antag | Tau fluor counter | Tau ThT inhib | ALDH1A1 block
CCCCOC(=O)c1ccc(NC(=O)/C=C/c2cccs2)cc1 | -25.0% | 14.1µM* | -40.0% | ? | 13.8% | -9.3%
C/C(=N\NC(=O)c1cc(-c2cccnc2)nc2ccccc12)c1ccc(O)cc1O | -22.8% | 19.7% | -16.9% | ? | 7.94µM* | ?
O=c1cc(N=Nc2ccc(Cl)cc2)[nH]c(=O)[nH]1 | . | ? | ? | ? | 11.2µM* | .
Cc1cc(O)c(C(C)C)cc1NC1=NS(=O)(=O)c2ccccc21 | 8.3% | 2.6% | -10.5%[46.1 µM] | -1.2% | 4.6% | ?
CC1(C)OC(=O)C(=CNc2ccccc2)C(=O)O1 | -17.5% | 1.5% | 8.1%[46.1 µM] | -1.1% | -3.1% | ?
Cc1cccc(Nc2nnc(SCC(=O)Nc3ccccc3[N+](=O)[O-])s2)c1C | ? | -9.1% | -10.7% | -4.5% | 0.8% | 1.26µM*
Cc1ccc(-n2nc3c(=O)n(CC(=O)NCC(C)c4ccccc4)nc(C)c3c2C)cc1 (stereo not given) | . | 6.7% | . | -14.4% | -17.6% | .
CC(C)(C)OC(=O)NCCCC1=CC2=CC(=O)C(C)(O)C(=O)C2=CO1 (stereo not given) | -13.3% | 0.1% | . | 2.1% | 8.2% | 8.3%
Cc1ccc(NC(=S)NCc2ccccn2)cc1 | -6.5% | 3.5% | -9.4%[46.1 µM] | -5.0% | -4.8% | 0.6%
CC(=O)OCOC(=O)CN(CC(=O)OCOC(C)=O)c1ccccc1OCCOc1ccccc1N(CC(=O)OCOC(C)=O)CC(=O)OCOC(C)=O | . | -0.5% | . | -4.9% | -16.2% | -2.9%
CCOC(=O)c1c(C)[nH]c(C(=O)CSc2nc(C)cc(C)n2)c1C | -1.1% | -13.7% | 7.8% | -7.7% | 0.4% | 15.8µM*
CCS(=O)(=O)c1nc(S(=O)(=O)c2ccc(Cl)cc2)c(NCCOC)s1 | . | -6.6% | -0.3% | -15.0% | -10.6% | 4.47µM*
Cn1nc(C(=O)Nc2ccc(F)c(Cl)c2)c2c1-c1ccccc1S(=O)(=O)C2 | . | -4.0% | . | -11.2% | -19.7% | .
CCC(C)c1ccccc1NC(=O)COC(=O)c1ccc(N2CCCC2)c([N+](=O)[O-])c1 (stereo not given) | -27.0% | 3.4% | -13.2% | -19.4% | ? | 12.6µM*
Cc1ccc(NC(=O)Nc2ccc(C(=O)N3CCOCC3)cc2)cc1 | -27.3% | -2.8% | -2.0%[46.1 µM] | -20.4% | -10.3% | 8.4%
COc1ccc(NS(=O)(=O)c2cc(S(C)(=O)=O)ccc2C)cc1 | -6.3% | -3.5% | 4.6% | 7.5% | 3.6% | 28.2µM*
CCCCc1nc2c(c3c1C[C@H](C)OC3)CN(C(=O)Nc1ccc(OC)cc1)CC2 | -2.8% | 2.9%[11.6 µM] | . | 0.1%[11.6 µM] | 3.1%[11.5 µM] | 1.4%[13.5 µM]
CCOC(=O)c1ccc(N2C(=O)CC(N(Cc3ccc4c(c3)OCO4)C(=O)Nc3ccccc3)C2=O)cc1 (stereo not given) | -9.2% | ? | ? | ? | 11.9% | 12.6µM*
O=C(CSc1ncc(S(=O)(=O)c2ccc(Cl)cc2)c(=O)[nH]1)Nc1ccc2c(c1)OCCO2 | . | 3.0% | . | -9.4% | ? | .
NC(=O)c1ccc(NCCCN2CCOCC2)c([N+](=O)[O-])c1 | . | -1.4% | -2.1% | 2.3% | -10.4% | 5.2%
COc1cccc2cc(C(=O)CC3(O)C(=O)N(Cc4ccccc4)c4ccccc43)c(=O)oc12 (stereo not given) | -1.3% | 6.8% | -9.1%[46.1 µM] | -2.5% | -11.4% | 0.0891µM*
C=CCNC(=O)c1ccccc1CCc1ccccc1 | . | ? | -12.9% | -10.1% | -9.5% | -2.6%
O=C(N/N=C/c1c[nH]c2ccccc12)c1cc(-c2ccc3ccccc3c2)n[nH]1 | ? | 6.4% | 6.2% | 5.2% | 3.1% | 16.4%
COc1cccc(Nc2ccc(C(=O)O)cc2[N+](=O)[O-])c1 | 28.2µM* | 5.0% | -1.2%[46.1 µM] | 1.6% | ? | -8.9%
CCc1[nH]c(C(=O)O)c(C)c1C(=O)OC | . | -2.7% | -6.6% | -4.6% | -2.4% | 8.5%
